We go through five compounds from PubChem BioAssay (EPA / NIEHS).

As usually defined, the AC50 is the midpoint of the concentration-response curve, whichever way the signal moves.

Calls of active or inactive are those of the source. The calls were made as follows: active = hit-call score of the fitted dose curve at least 0.9, where 1 is the maximum; inactive = score below 0.9.

Test [1] deals with Transcription factor E2F1 (Homo sapiens) (UniProt Q01094). The experiment in a line: ATG_E2F_CIS: Attagene CIS-FACTORIAL HepG2 Assay for human E2F Transcription Factor 1 (AID 2282935). To be noted: HepG2 Attagene cis-reporter, E2F reporter RNA transcripts; actives raise or lower the signal. A digest of the protocol: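 Transient MRTU transfection of HepG2; 24 h compound exposure; RNA → oligo(dT) RT → PCR → FAM label → HpaI cut → CE fluorescence. Gain/loss of signal fit against DMSO.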

A short description of test [2]: ATG_E_Box_CIS: Attagene CIS-FACTORIAL HepG2 Assay for human Enhancer Box (E-box) (AID 2282936). To be noted: HepG2 E-box cis-reporter transcription, actives raise or lower the signal. The procedure, abridged: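 Transiently transfected HepG2, endogenous TF-driven reporters, 24 h dosing. Readout: RT-PCR plus capillary electrophoresis of fluorescent reporter fragments. Gain or loss of signal fitted bidirectionally against DMSO baseline.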

The nature of test [3]: ATG_M_61_CIS: Attagene CIS-FACTORIAL HepG2 Assay for M61 Transcription Factor (Internal Marker) (AID 2282937). Particulars: HepG2 Attagene CIS-FACTORIAL M61 internal marker reporter; actives raise or lower the signal. The procedure, abridged: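 Transfect HepG2 with MRTUs; dose 24 h; isolate RNA; reverse-transcribe with DNase I treatment; PCR-amplify, FAM-label and cut with HpaI for 2 h at 37 C; resolve by CE. Bidirectional fitting against DMSO.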

Test [4] can be described thus: ATG_EGR_CIS: Attagene CIS-FACTORIAL HepG2 Assay for human Early Growth Response 1 (EGR1) (AID 2282938). To be noted: HepG2 Attagene CIS-FACTORIAL EGR reporter mRNA; actives raise or lower the signal. The procedure, abridged:
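After a 24 h treatment of transiently transfected HepG2 cells, total RNA was reverse-transcribed and reporter sequences PCR-amplified, labelled and run on capillary electrophoresis. Reporters sit under cis-regulatory promoters sensing endogenous factors.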

Test [5] is described as follows: ATG_ERE_CIS: Attagene CIS-FACTORIAL HepG2 Assay for Estrogen Response Element (ERE) (AID 2282940). Particulars: HepG2 ERE cis-reporter, Attagene RNA transcript; actives raise or lower the signal. A digest of the protocol:
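HepG2, transient cis-reporter units, 24 h exposure. RNA isolated, oligo(dT) RT, reporter-specific PCR, FAM extension, HpaI cut, CE detection. Gain/loss-of-signal vs DMSO.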

Test [6] in a line: ATG_Ets_CIS: Attagene CIS-FACTORIAL HepG2 Assay for human Erythroblast Transformation Specific (ETS) (AID 2282941). Particulars: HepG2 ETS cis-reporter transcription, actives raise or lower the signal. A digest of the protocol:
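Endogenous transcription factor activity read as reporter mRNA via RT-PCR and capillary electrophoresis, with gain or loss fitted bidirectionally against DMSO. Human HepG2 liver cells, transiently transfected CIS reporter constructs, 24 h exposure.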

The target in test [7] is Hepatocyte nuclear factor 3-beta (Homo sapiens) (UniProt Q9Y261). The experiment in a line: ATG_FoxA2_CIS: Attagene CIS-FACTORIAL HepG2 Assay for human Forkhead box A2 (FOXA2) (AID 2282942). To be noted: HepG2 cis-reporter transcription factor activity, 24 h; actives raise or lower the signal. A digest of the protocol: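 24 h dosing of HepG2 bearing cis-reporter constructs; mRNA readout by RT-PCR/CE fluorescence; bidirectional fit, DMSO baseline.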

A short description of test [8]: ATG_GATA_CIS: Attagene CIS-FACTORIAL HepG2 Assay for human GATA Binding Protein (AID 2282944). Particulars: HepG2 GATA cis-element reporter, Attagene multiplex mRNA; actives raise or lower the signal. A digest of the protocol:
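DMSO serves as negative control and baseline for bidirectional fitting of reporter mRNA changes. HepG2 cells bearing transiently transfected cis-promoter reporters were exposed 24 h; transcripts detected via RT-PCR and capillary electrophoresis.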

Test [9] is described as follows: ATG_GLI_CIS: Attagene CIS-FACTORIAL HepG2 Assay for human Zinc Finger Protein GLI1 (AID 2282945). To be noted: HepG2, Attagene cis-factorial reporter mRNA, GLI element; actives raise or lower the signal. The procedure, abridged:
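Transiently transfected HepG2 cells report endogenous transcription factor activity via cis-element-driven reporter units. After 24 h compound exposure, reporter mRNA was measured by RT-PCR with capillary electrophoresis; bidirectional fitting against DMSO baseline.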

Test [10] concerns the target Bile acid receptor (Homo sapiens) (UniProt Q96RI1). Kind of test: ATG_IR1_CIS: Attagene CIS-FACTORIAL HepG2 Assay for human Nuclear Receptor Subfamily 1 Group H Member 4 (NR1H4), IR1 submotif (AID 2282946). To be noted: IR1 reporter transcription, actives raise or lower the signal. A digest of the protocol:
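Fluorescence of capillary-separated, HpaI-digested RT-PCR reporter products gave IR1-element mRNA induction in HepG2 cells 24 h after dosing. Endogenous transcription factors drove the cis-regulated reporters; activity was fitted bidirectionally against DMSO.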

Test [11] can be described thus: ATG_ISRE_CIS: Attagene CIS-FACTORIAL HepG2 Assay for human Interferon Regulatory Factor 1 (IRF1) binding to an Interferon-Stimulated Response Element (ISRE) (AID 2282948). Particulars: HepG2 ISRE cis-reporter (Attagene), mRNA transcription readout; actives raise or lower the signal. The procedure, abridged:
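Endogenous transcription factor activity read as reporter transcript abundance via RT-PCR and capillary electrophoresis. HepG2 cells transiently transfected, 24 h chemical exposure. Gain or loss fitted against DMSO baseline.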

Test [12] can be described thus: ATG_M_32_CIS: Attagene CIS-FACTORIAL HepG2 Assay for M32 Transcription Factor (Internal Marker) (AID 2282949).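 Also: background control marker of the multiplexed CIS panel rather than a real target.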 To be noted: HepG2 Attagene cis-factorial M32 reporter, mRNA; actives raise or lower the signal. The procedure, abridged: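 Transient MRTU transfection of HepG2; 24 h compound treatment; TriZol RNA, oligo(dT) RT, reporter PCR, 6-FAM primer extension, HpaI cut, CE. Gain/loss of signal vs DMSO.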

Test [13] is described as follows: ATG_M_06_CIS: Attagene CIS-FACTORIAL HepG2 Assay for M06 Transcription Factor (Internal Marker) (AID 2282950). Particulars: HepG2 Attagene CIS-FACTORIAL M06 internal marker reporter; actives raise or lower the signal. The procedure, abridged:
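Fluorescence-labelled RT-PCR products from cis-promoter reporter units, cut with HpaI and resolved by capillary electrophoresis, give the signal. Cells are human HepG2, dosed for 24 h. Serves as background control, fitted relative to DMSO.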

The target in test [14] is Hepatocyte nuclear factor 6 (Homo sapiens) (UniProt Q9UBC0). Kind of test: ATG_HNF6_CIS: Attagene CIS-FACTORIAL HepG2 Assay for human Hepatocyte Nuclear Factor 6 (HNF6) (AID 2282952). To be noted: HepG2 Attagene cis-factorial HNF6 reporter transcription; actives raise or lower the signal. A digest of the protocol:
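Twenty-four-hour chemical treatment of reporter-transfected HepG2 cells precedes RNA isolation, DNase-treated reverse transcription and PCR of reporter sequences. Labelled fragments are sized by capillary electrophoresis and fitted bidirectionally versus DMSO.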

For test [15], the target named is Heat shock factor protein 1 (Homo sapiens) (UniProt Q00613). The experiment in a line: ATG_HSE_CIS: Attagene CIS-FACTORIAL HepG2 Assay for human Heat Shock Transcription Factor 1 (HSE) (AID 2282953). To be noted: HepG2 HSE cis-reporter, Attagene RNA transcription; actives raise or lower the signal. A digest of the protocol:
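After a 24 h incubation with test chemical, transfected HepG2 cells were harvested for RNA; reporter transcripts were measured by RT-PCR and capillary electrophoresis. Values reflect gain or loss of signal relative to DMSO.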

A short description of test [16]: ATG_MRE_CIS: Attagene CIS-FACTORIAL HepG2 Assay for human Metal Responsive Element (MRE) (AID 2282954). To be noted: HepG2 MRE cis-reporter transcription, Attagene multiplex; actives raise or lower the signal. The procedure, abridged: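 RT-PCR/capillary electrophoresis readout of reporter mRNA, 24 h post-dosing, in HepG2 cells transfected with multiplexed cis-regulated reporter constructs. Gain or loss of signal fitted bidirectionally against DMSO baseline.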

Test [17] in a line: ATG_FoxO_CIS: Attagene CIS-FACTORIAL HepG2 Assay for human Forkhead box O (FoxO) (AID 2282943). Particulars: HepG2 Attagene cis-reporter, FoxO element, mRNA; actives raise or lower the signal. The procedure, abridged:
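Transfected HepG2 reporter cells exposed to test chemical for 24 h; reporter RNA measured by reverse transcription, PCR and fluorescent capillary electrophoresis; curves fitted for increases and decreases against DMSO.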

The target of test [18] is Hypoxia-inducible factor 1-alpha (Homo sapiens) (UniProt Q16665). Kind of test: ATG_HIF1a_CIS: Attagene CIS-FACTORIAL HepG2 Assay for human Hypoxia Inducible Factor 1 (HIF1A) (AID 2282951). Particulars: HepG2 Attagene cis-factorial HIF1a reporter transcription; actives raise or lower the signal. The procedure, abridged: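 After 24 h chemical exposure of reporter-transfected HepG2 cells, reporter cDNA was PCR-amplified, labelled by 6-FAM primer extension (2 min 95 C, 20 s 68 C, 10 min 72 C), HpaI-cut (2 h, 37 C) and analysed by CE.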

A short description of test [19]: ATG_M_19_CIS: Attagene CIS-FACTORIAL HepG2 Assay for M19 Transcription Factor (Internal Marker) (AID 2282939). To be noted: HepG2 Attagene CIS-FACTORIAL M19 internal marker reporter; actives raise or lower the signal. A digest of the protocol: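 Following a 24 h exposure, RNA from transfected HepG2 cells was reverse-transcribed, PCR-amplified with reporter-specific primers, end-labelled with 6-FAM and HpaI-digested before capillary separation. Values represent gain or loss versus DMSO.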

Test [20] can be described thus: ATG_GRE_CIS: Attagene CIS-FACTORIAL HepG2 Assay for human Glucocorticoid Response Elements (GRE) (AID 2282947). Particulars: HepG2 GRE cis-reporter, Attagene multiplex mRNA; actives raise or lower the signal. The procedure, abridged:
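Read-out: fluorescent reporter-transcript fragments separated by capillary electrophoresis after RT-PCR. Transiently transfected HepG2 cells carrying cis-element-driven reporter units were dosed for 24 h; gain or loss of signal fitted against DMSO control.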

Sequence of Heat shock factor protein 1 (Homo sapiens) (Q00613 whole entry, looked up): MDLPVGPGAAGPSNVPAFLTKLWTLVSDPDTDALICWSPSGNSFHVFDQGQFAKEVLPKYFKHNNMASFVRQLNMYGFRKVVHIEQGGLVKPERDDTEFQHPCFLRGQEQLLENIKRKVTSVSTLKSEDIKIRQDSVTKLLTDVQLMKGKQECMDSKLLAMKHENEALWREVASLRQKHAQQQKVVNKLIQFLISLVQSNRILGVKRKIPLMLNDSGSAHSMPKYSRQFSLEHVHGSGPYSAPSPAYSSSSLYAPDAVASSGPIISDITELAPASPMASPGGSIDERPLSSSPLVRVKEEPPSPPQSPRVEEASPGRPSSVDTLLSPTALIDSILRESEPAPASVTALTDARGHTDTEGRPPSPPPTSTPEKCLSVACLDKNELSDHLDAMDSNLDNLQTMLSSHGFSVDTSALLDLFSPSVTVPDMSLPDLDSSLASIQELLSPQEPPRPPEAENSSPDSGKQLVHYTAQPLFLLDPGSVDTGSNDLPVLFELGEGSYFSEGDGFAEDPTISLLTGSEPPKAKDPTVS
Sequence of Hepatocyte nuclear factor 3-beta (Homo sapiens) (Q9Y261 whole entry, looked up): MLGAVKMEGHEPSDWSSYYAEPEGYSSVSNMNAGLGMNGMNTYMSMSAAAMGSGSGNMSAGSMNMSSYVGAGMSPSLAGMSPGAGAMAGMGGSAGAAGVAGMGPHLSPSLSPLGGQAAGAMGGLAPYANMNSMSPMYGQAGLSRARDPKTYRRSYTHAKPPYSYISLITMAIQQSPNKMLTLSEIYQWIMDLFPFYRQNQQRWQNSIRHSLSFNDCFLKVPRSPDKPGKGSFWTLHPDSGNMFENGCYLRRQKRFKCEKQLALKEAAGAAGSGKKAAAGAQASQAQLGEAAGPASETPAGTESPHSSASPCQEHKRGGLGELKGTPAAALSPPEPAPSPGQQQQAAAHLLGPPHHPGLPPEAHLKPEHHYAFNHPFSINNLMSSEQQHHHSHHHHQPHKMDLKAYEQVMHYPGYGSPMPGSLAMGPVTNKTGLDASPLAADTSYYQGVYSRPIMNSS
Sequence of Hypoxia-inducible factor 1-alpha (Homo sapiens) (Q16665 whole entry, looked up): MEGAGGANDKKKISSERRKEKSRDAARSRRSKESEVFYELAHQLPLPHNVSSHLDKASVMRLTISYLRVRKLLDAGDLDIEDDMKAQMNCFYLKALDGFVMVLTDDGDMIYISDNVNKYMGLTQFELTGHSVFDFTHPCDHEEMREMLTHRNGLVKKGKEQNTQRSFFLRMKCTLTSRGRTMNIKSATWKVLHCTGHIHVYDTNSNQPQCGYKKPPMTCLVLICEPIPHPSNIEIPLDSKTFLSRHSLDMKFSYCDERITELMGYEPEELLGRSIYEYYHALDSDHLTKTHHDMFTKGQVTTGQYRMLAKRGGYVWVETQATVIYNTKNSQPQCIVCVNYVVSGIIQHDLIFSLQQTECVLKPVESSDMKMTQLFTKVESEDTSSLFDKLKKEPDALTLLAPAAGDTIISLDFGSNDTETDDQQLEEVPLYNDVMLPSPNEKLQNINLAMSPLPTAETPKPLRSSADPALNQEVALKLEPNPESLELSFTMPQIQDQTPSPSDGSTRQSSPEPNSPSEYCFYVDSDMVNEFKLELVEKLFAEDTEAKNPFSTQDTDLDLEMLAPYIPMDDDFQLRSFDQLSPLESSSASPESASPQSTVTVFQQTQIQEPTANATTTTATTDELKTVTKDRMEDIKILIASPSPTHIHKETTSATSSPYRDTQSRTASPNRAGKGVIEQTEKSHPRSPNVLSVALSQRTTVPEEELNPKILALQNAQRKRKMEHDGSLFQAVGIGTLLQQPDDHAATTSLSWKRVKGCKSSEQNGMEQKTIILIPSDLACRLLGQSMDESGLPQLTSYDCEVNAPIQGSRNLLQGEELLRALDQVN
Sequence of Transcription factor E2F1 (Homo sapiens) (Q01094 whole entry, looked up): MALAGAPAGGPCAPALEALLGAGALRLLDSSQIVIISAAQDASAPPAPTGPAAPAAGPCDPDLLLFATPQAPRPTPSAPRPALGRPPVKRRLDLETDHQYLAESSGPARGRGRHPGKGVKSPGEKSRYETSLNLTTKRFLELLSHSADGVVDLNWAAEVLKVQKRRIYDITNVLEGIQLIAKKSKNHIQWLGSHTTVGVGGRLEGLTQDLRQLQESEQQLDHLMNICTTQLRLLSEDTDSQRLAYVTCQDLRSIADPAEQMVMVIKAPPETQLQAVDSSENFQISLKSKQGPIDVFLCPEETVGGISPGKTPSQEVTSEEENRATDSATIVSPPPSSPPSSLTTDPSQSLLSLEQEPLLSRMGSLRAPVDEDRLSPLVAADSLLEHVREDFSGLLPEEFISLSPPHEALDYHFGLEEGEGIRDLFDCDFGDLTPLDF
Sequence of Hepatocyte nuclear factor 6 (Homo sapiens) (Q9UBC0 whole entry, looked up, the tested form may be a part): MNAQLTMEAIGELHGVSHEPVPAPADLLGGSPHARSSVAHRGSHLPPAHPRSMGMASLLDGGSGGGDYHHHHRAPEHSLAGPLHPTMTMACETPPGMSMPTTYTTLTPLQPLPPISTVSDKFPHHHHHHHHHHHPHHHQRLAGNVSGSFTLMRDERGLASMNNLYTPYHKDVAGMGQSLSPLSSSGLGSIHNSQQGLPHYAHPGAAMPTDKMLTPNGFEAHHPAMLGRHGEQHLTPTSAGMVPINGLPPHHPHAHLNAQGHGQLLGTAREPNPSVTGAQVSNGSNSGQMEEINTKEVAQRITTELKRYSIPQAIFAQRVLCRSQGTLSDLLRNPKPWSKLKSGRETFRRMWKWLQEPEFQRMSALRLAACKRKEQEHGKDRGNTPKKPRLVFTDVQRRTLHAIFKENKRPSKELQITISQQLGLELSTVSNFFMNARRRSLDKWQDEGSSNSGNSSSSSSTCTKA
Sequence of Bile acid receptor (Homo sapiens) (Q96RI1 whole entry, looked up): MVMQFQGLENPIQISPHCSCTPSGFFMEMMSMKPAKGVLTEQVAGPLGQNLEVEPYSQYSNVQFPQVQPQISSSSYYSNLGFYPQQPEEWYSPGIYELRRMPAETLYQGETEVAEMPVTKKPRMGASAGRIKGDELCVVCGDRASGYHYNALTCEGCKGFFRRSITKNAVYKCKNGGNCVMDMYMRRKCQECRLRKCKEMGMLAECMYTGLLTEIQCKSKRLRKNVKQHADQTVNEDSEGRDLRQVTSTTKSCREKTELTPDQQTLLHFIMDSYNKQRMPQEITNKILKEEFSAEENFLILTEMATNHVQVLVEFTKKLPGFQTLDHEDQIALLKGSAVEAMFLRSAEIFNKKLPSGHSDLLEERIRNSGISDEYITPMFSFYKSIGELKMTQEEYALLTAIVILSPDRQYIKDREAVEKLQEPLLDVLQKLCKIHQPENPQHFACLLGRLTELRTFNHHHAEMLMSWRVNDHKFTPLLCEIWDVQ

Regarding `N=C1C=CC(=C(c2ccc(N)cc2)c2ccc(N)cc2)C=C1`, the result in test [1], in test [3], in test [4], in test [5], in test [7] and in test [9] was inactive. The compound was called inactive in [10], in [12], in test [13] and in [14]. In addition, the AC50 was 72.5 µM (active) in test [2]; 25.4 µM (active) in test [6]; 26.2 µM (active) in test [8]; 33.4 µM (active) in test [11]; 42.5 µM (active) in test [15]; 48.2 µM (active) in test [16].

`CC1=CC=C(C(C)C)CC1`: the compound was called inactive in test [1], in [2], in [3], in test [4], in test [5] and in test [6]. Besides, the call in test [7], in [17], in [8], in [9], in test [11] and in test [12] was inactive. The compound was classed as inactive in test [13], in [18], in test [14], in test [15] and in test [16].

Regarding `CCCC=C(C=O)CC`, the compound was classed as inactive in [1], in test [2], in test [3], in [4], in test [5] and in test [6]. Also, the compound was called inactive in test [7], in test [17], in [8], in test [9], in [12] and in test [13]. Also, the compound was called inactive in [18], in [14], in test [15] and in [16].

With `C=CCCCCCCCCOC(C)=O`, the compound was called inactive in [1], in [2], in test [3], in test [19], in [5] and in [6]. In addition, the compound was classed as inactive in test [7], in [17], in test [8], in [9], in test [10] and in test [20]. For the same compound, the compound was called inactive in [12], in [13], in [14], in test [15] and in [16].

With `C=C[C@@]1(C)CC(=O)[C@]2(O)[C@@]3(C)[C@@H](O)CCC(C)(C)[C@@H]3[C@H](O)[C@H](OC(C)=O)[C@@]2(C)O1`, the compound was classed as inactive in test [1], in test [2], in test [3], in test [4], in [6] and in test [7]. In addition, the compound was classed as inactive in test [17], in test [8], in test [9], in [11], in [12] and in [13]. Further, the outcome in test [18], in test [14], in [15] and in test [16] was inactive. Besides, in [5], the AC50 is 0.895 µM (active).
